# Compound activity from PubChem BioAssay.
# Measles CPE = protection of cells from measles virus | Measles virus-infected cells, CPE protection, absorbance | protection (pct of control), % at 4 µM | actives 1.5% (n = 140,000); in the data active = protection mostly above about 24%, no sharp cut-off; inactive = mostly below about 26%
# CYP2C9 inhib = blocks human cytochrome P450 2C9; actives 20% (n = 96,000); inhibition, % at 5 µM; P11712; CYP2C9 Supersomes, luciferin-H conversion, luminescence;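 active = blocking of liver enzyme CYP2C9 beyond about 50% at 5 µM, limit read from the data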
# Target sequence (P11712 whole entry, looked up): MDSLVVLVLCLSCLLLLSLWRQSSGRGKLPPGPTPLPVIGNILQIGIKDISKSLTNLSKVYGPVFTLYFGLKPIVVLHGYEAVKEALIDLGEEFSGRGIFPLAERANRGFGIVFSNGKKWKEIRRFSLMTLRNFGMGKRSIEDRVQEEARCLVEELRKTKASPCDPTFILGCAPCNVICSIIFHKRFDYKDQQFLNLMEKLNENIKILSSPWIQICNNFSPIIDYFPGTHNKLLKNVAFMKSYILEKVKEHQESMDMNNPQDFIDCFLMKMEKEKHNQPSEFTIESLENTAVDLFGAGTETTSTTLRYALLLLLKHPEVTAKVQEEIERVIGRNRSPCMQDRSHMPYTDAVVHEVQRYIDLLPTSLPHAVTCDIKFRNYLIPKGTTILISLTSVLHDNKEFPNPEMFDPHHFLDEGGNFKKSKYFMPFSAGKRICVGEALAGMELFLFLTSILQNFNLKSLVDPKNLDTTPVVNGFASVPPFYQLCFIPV
# CYP2C9 activ = CYP2C9 (human) activation; recombinant CYP2C9, luciferin-H conversion, luminescence; hits give high values; factor 1 = untreated enzyme, 0 = blocked; actives 1.4% (n = 96,000); activation factor at 5 µM; P11712;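 active = activation factor of 2 or more for CYP2C9 at a 5 µM dose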;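 note: 0 = sulfaphenazole-blocked wells and 1 = vehicle-only wells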
# CYP2C19 inhib = inhibitors of human CYP2C19; CYP2C19 Supersomes, luciferin-H EGE luminescence, 30 min; actives 21% (n = 96,000); AID 778; P33261; inhibition, % at 5 µM;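 active = CYP2C19 inhibition above a set limit at 5 µM in the primary screen, cut at about 50% in these data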;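 note: plate controls were negative control wells for no effect and 2.5 mM tranylcypromine positive control for full effect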
# CYP2C19 act = cytochrome P450 2C19 (human) activation; P33261; 96,000 tested, under 10 active; activation factor at 5 µM; recombinant CYP2C19, luciferin-H EGE luminescence; hits give high values; 0 = fully inhibited enzyme, 1 = untreated enzyme;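 active = activation factor of at least 2 at 5 µM in the primary screen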;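 note: 0 = wells with 2.5 mM tranylcypromine and 1 = vehicle-only wells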
# Starred values were filed as active, the others as inactive; · = no result given. Hits are enriched below; roughly 22% of the tested compounds scored in any of these assays.
SMILES,Measles CPE,CYP2C9 inhib,CYP2C9 activ,CYP2C19 inhib,CYP2C19 act
CCOc1cccc(-c2nnc(SCC(=O)Nc3cccc(OC)c3)n2N)c1,10,43,0.6,13,0.9
Cc1ccc(-n2nnnc2SCC(=O)N2CCc3ccccc3C2)c(C)c1,4,-100,2*,1,1
COc1ccc(CC2CCOC2=O)cc1 (configuration not stated),2,3,1,76*,0.2
COc1ccccc1NC(=O)CN1CCN(c2ccccn2)CC1,15,·,·,·,·
COc1ccc(CCNC(=O)C23CN(Cc4ccccc4)CC2C(c2cccc([N+](=O)[O-])c2)=NO3)cc1 (configuration not stated),10,26,0.7,31,0.7
Cc1cc(/C=N/NC(=O)c2c(Br)cnn2C)c(C)n1-c1cccc(Br)c1,16,·,·,·,·
CC1(C)CC(n2c(NCCO)nc3c(c2=O)C2(CCCC2)Cc2ccccc2-3)CCO1 (configuration not stated),16,84*,0.2,84*,0.2
CC1(C)C(c2ccccc2)=NC(c2ccccc2)N1O (configuration not stated),5,-10,1.1,40,0.6
CC(=O)N1CCN(S(=O)(=O)c2ccc(C)cc2)C1c1ccc(N(C)C)cc1 (configuration not stated),7,2,1,44,0.6
O=C(c1sc2cccc(F)c2c1Cl)N1CCN(c2ncccn2)CC1,17,·,·,·,·
Cc1ccc(CSCCNC(=O)c2cccc([N+](=O)[O-])c2)cc1,6,·,·,·,·
COC(=O)CN(c1nc(C)cc(OC)n1)S(=O)(=O)c1ccc(C)cc1,20,18,0.8,26,0.7
Cc1sc2ncn(CC(=O)OC(C)C)c(=O)c2c1C,0,41,0.6,67*,0.3
CCOc1ccc(OCc2ccc(C(=O)OCc3ccccn3)o2)cc1,7,55*,0.4,50*,0.5
CCCCOC(=O)C1=C(C)Nc2ncnn2C1c1ccc(OCC)c(OC)c1 (configuration not stated),11,38,0.6,37,0.6
Cc1cc(Oc2ccccc2)nc(SCC(=O)Nc2ccc(Cl)cc2Cl)n1,4,93*,0.1,99*,0
C=CCn1c(Cc2cccs2)nnc1SC/C=C/c1ccccc1,6,58*,0.4,70*,0.3
O=C(CNC(=O)c1cccc(F)c1)OCC(=O)N1CCCc2ccccc21,8,·,·,·,·
O=C(c1ccccc1Cl)N(C(=O)c1ccccc1Cl)c1nccc(-c2cccs2)n1,6,77*,0.2,35,0.6
c1cncc(C2Nc3ccccc3-c3nc4ccccc4n32)c1 (configuration not stated),8,57*,0.4,37,0.6
CC1CN(c2nc(-c3ccc(Br)cc3)nnc2-c2ccccc2)CC(C)N1 (configuration not stated),2,12,0.9,8,0.9
COc1cccc(-c2nn(C)c3sc(C(=O)NCc4ccc(C)cc4)cc23)c1,18,54*,0.5,26,0.7
CCOC(=O)CSc1nc2ccc(NC(=O)CSc3nnnn3Cc3ccccc3)cc2s1,9,·,·,·,·
Cc1ccccc1CSc1nnc(NC(=O)C2COc3ccccc3O2)s1 (configuration not stated),2,13,0.9,10,0.9
CCN(CC)S(=O)(=O)c1cc(-c2nnc(-c3ccc(Br)cc3)o2)ccc1Cl,5,60*,0.4,34,0.7
SMILES,Measles CPE,CYP2C9 inhib,CYP2C9 activ,CYP2C19 inhib,CYP2C19 act
Cc1ccc2nc(NC(=O)C3CCCN(S(=O)(=O)c4cnc[nH]4)C3)sc2c1 (configuration not stated),15,51*,0.5,26,0.7
CCc1cccc2c(C(=O)COC(=O)c3ccc(O)cc3)c[nH]c12,13,·,·,·,·
COCCn1c(SCc2ccc(C(=O)OC)o2)nc2cc(Cl)ccc2c1=O,2,93*,0.1,94*,0.1
COc1cccc(CN2CCN(c3cccc(C(F)(F)F)c3)CC2)c1OC,7,·,·,·,·
CN1C(=O)NC(c2ccccc2)C2=C1CN(c1ccc3ccccc3c1)C2=O (configuration not stated),7,4,1,-6,1.1
COc1cc(COc2ccc3c(C)c(Cc4ccccc4)c(=O)oc3c2)cc(OC)c1OC,16,57*,0.4,36,0.6
COc1cccc(C(=O)N(Cc2nc(-c3cccc(C)c3)no2)C(C)C)c1OC,6,82*,0.2,74*,0.3
CSc1ccccc1C(=O)NC1CCCCCC1,4,-15,1.2,22,0.8
Clc1ccc(-n2c(SCc3nc4ccccc4[nH]3)nnc2-c2ccncc2)cc1,11,84*,0.2,99*,0
N#CCCn1nc(-c2ccccc2)cc1Nc1ccccc1NC(=O)c1cccs1,4,96*,0,97*,0
COc1ccc(-c2nnc(N(C)C(=O)c3cccnc3)s2)cc1,9,11,0.9,9,0.9
Cc1cc(SC(C)C(=O)Nc2ncc(Cl)cc2Cl)nc2ccccc12 (configuration not stated),26*,·,·,·,·
C/C(Cl)=C/CSc1nn2c(=O)c3ccccc3nc2s1,7,82*,0.2,74*,0.3
O=C(Nc1ccc(Cn2cccn2)cc1)c1ccc(COc2cccc(Br)c2)cc1,4,83*,0.2,57*,0.4
COc1cc(OC)cc(C(=O)NC(=S)NNC(=O)c2cnccn2)c1,9,·,·,·,·
O=C(Nc1ccc2c(c1)OCO2)C1CC(c2ccc(F)cc2)=NO1 (configuration not stated),6,21,0.8,53*,0.5
CCOC(=O)/C(=N\NC(=O)c1ccccc1)c1ccccc1,4,28,0.7,22,0.8
COc1ccccc1C1(CC(=O)O)CCOC(C)(C)C1 (configuration not stated),33*,-9,1.1,9,0.9
Cc1ccc(NC(=O)Cn2cccc2)c(Br)c1,16,0,1,31,0.7
O=C(NCc1ccc2c(c1)OCO2)C1CCN(C(=O)Nc2ccc(Cl)cc2)CC1,1,2,1,-8,1.1
COc1ccc(CN(CCC#N)C(=S)NC(=O)c2ccccc2)cc1,15,92*,0.1,32,0.7
COc1ccc(Cl)cc1NC(=O)Nn1cnnc1,10,-1,1,0,1
COC(=O)c1cc(Br)c(=O)n(Cc2ccco2)c1,37*,25,0.8,23,0.8
COc1cc(OC)c(OC)cc1CN1CCCC(C(=O)N2CCCCC2)C1 (configuration not stated),10,-4,1,-10,1.1
COc1cc(COCC(O)CN2CCOCC2)cc(OC)c1OC (configuration not stated),32*,-10,1.1,9,0.9
COCCNC(=O)CCSc1nc(-c2ccc(OC)cc2)cc(C(F)(F)F)n1,10,·,·,·,·
